Calls of active or inactive are those of the source.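 The calls were made as follows: active = CXCR6 mean IC50 below 15 µM, and neither CCR6 nor CXCR5 mean IC50 under five times that; inactive = the rest.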

In the assay the target is C-X-C chemokine receptor type 5 (Homo sapiens) (UniProt P32302). Kind of assay: chemokine receptor panel antagonism: CCR6, CXCR5, CXCR6, profiling panel, selectivity assay for CXCR6 antagonist project, cell-based, CHO-K1 PathHunter beta-arrestin, luminescence (AID 651601). The note with it: antagonist mode, mean of runs.
Chain of C-X-C chemokine receptor type 5 (Homo sapiens) (P32302 whole entry, looked up): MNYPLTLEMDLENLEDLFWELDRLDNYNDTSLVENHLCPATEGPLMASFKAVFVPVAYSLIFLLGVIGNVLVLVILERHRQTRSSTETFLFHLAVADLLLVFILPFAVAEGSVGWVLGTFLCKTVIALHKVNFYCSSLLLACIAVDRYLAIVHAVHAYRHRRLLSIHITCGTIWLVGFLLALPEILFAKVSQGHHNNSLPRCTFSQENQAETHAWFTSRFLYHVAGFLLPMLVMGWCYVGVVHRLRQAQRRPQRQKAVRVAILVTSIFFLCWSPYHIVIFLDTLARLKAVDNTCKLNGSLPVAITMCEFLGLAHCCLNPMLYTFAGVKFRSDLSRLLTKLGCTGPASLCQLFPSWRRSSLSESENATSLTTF
Turning to `COc1cc(C(=O)NC2CC3CCCC(C2)N3CC(=O)Nc2ccccc2)cc(OC)c1OC` (stereo unspecified), the result was inactive.

Consider `COc1cccc(C(=O)NC2CC3CCCC(C2)N3CC(=O)Nc2ccc(N(C)C)cc2)c1` (stereo unspecified), for which the call was inactive.

Consider `CN(C)c1ccc(NC(=O)CN2C3CCCC2CC(NC(=O)c2ccccc2)C3)cc1` (stereo unspecified), for which the compound was classed as inactive.

As for `O=C(CN1C2CCCC1CC(NC(=O)c1ccccc1)C2)Nc1ccccc1` (stereo unspecified), the compound was classed as inactive.

`COc1cccc(C(=O)NC2CC3CCCC(C2)N3CC(=O)Nc2ccccc2C(F)(F)F)c1` (stereo unspecified): the compound was classed as inactive. For the compound `O=C(CN1C2CCCC1CC(NC(=O)c1ccccc1)C2)Nc1ccccc1C(F)(F)F` (stereo unspecified), the call was inactive.

The values above are taken from PubChem BioAssay AID651601 (Sanford-Burnham Center for Chemical Genomics, 2012).
